SARS PLpro yeast: blocks SARS-CoV papain-like protease in a yeast assay. S. cerevisiae expressing SARS-CoV PLpro, growth rescue. Potency, µM (top dose mostly 32.9 µM), for inactives: at the highest dose activity, positive = growth rescue, usual class: activators. hit rate 0.19% among 330,000. AID 485353; note: potency is the fitted concentration of half-maximal effect; 0% is about no effect; nearly all actives have a fitted effect of over 55% in size
Pf growth 48h: P. falciparum growth inhibition at 48 hours (one generation) | P. falciparum luciferase growth in erythrocytes, 48 h | Potency, µM (series often up to 28.7 µM), without a hit: top-dose activity change, negative = inhibition, hits mostly inhibitors | hit rate 5.9% among 310,000 | AID 504832; active = well fitted inhibition curve with a large enough effect; inconclusive = small, poorly fitted or top-dose-only effect, or another doubt; inactive = no such curve, though single readings can be large or run the other way; note: potency is the fitted concentration of half-maximal effect; % is set by controls: 0 for no effect and ±100 for the full control effect
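Firefly luciferase activity from engineered P. falciparum reports growth; inhibitors lower the luminescent signal. Cultures contained 2% hematocrit erythrocytes at 0.1% final parasitemia.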
Pf growth 96h: inhibits malaria parasite growth, 96 h; P. falciparum luciferase reporter growth, 96 h; Potency, µM (top dose mostly 28.7 µM), for the others: top-dose activity change, negative = inhibition, usual class: inhibitors; hit rate 6.9% among 320,000; AID 504834; active = well fitted inhibition curve with a large enough effect; inconclusive = small, poorly fitted or top-dose-only effect, or another doubt; inactive = no such curve, though single readings can be large or run the other way; note: potency is the fitted concentration of half-maximal effect; % is set by controls: 0 for no effect and ±100 for the full control effect
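Infected RBCs, 2% Hct / 0.05% parasitemia final; luciferase-reporter P. falciparum; cpd 96 h, 37 C, 5% CO2; luciferase detection reagent; luminescence.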
Cycloheximide cs: counter-screen for Shiga toxin inhibitors: cycloheximide protein synthesis inhibition. cell reporter, cycloheximide protein synthesis inhibition counterscreen. hit rate 12% among 300,000. max response, %; in the data active = max response mostly above about 13%, no sharp cut-off; inactive = mostly below about 14%; note: read at 38.3 µM for the half of the compounds with a filed dose; 0% is about no effect
NS1 function inh: influenza NS1 inhibition; Potency, µM (doses to about 46.1 µM), inactives show at the top dose activity, positive = more growth; AID 2326; hit rate 0.4% among 270,000; note: potency is the fitted concentration of half-maximal effect; actives are rising curves; nearly all actives have a fitted effect of over 50% in size
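S. cerevisiae expressing influenza A NS1, grown in glucose, washed, then diluted 1:100 into pH 6.0 -URA galactose medium with 23 nl compound. Growth recovery read as OD600; NS1-free strain serves as control.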
Shiga inhibitor: Shiga toxin inhibition. Vero cells, Shiga toxin protein synthesis inhibition reporter. inhibition, % at 38.7 µM. hit rate 9.2% among 290,000; in the data active = inhibition mostly above about 28%, no sharp cut-off; inactive = mostly below about 43%; note: 0% is about no effect
Starred values were filed as active, the others as inactive; ! = a repeat was not active. This is a sample that favours compounds with a hit; in the whole collection about 21% have one here. Unless noted, calls come from the whole dose curve.

Results for Cc1ccc(N2CC(C(=O)Nc3nnc(SCc4cccnc4)s3)CC2=O)cc1 (stereo not drawn) ?
SARS PLpro yeast: inconclusive; Pf growth 48h: 9%; Pf growth 96h: 0%; Cycloheximide cs: -3; NS1 function inh: 1%; Shiga inhibitor: 5

Results for NCCCNCCCCNCCCN ?
SARS PLpro yeast: -7%; NS1 function inh: 3%

What do the screens show for `CNc1nnc(-c2cccc(N(C)C)c2)s1`?
SARS PLpro yeast: -10%; Pf growth 48h: 148%; Pf growth 96h: 3%; Cycloheximide cs: 46*; NS1 function inh: -11%; Shiga inhibitor: 122*

Results for Clc1ccc(C(c2ccccc2)N2CCN(c3ccccn3)CC2)cc1 (stereo not drawn) ?
SARS PLpro yeast: -2%; Pf growth 48h: inconclusive; Pf growth 96h: 6.6µM*; Cycloheximide cs: 7; NS1 function inh: -5%; Shiga inhibitor: 1

What do the screens show for `CSc1sc(C(=O)NC(=O)NCc2ccncc2)c(C)c1-c1ccon1`?
SARS PLpro yeast: 1%; Pf growth 48h: 0%; Pf growth 96h: -10%; Cycloheximide cs: 4; NS1 function inh: 2%; Shiga inhibitor: -10

How did CCCC(=O)NC(c1ccc(OC)cc1)c1ccc2cccnc2c1O (stereo not drawn) do in these assays?
SARS PLpro yeast: -4%; Pf growth 48h: 1.3µM*; Pf growth 96h: inconclusive; Cycloheximide cs: -2; NS1 function inh: -61%; Shiga inhibitor: -1

Results for CCCc1cc2c(cc1NC(=O)c1ccc(C)cc1)OCO2 ?
SARS PLpro yeast: 3%; Pf growth 48h: 1%; Pf growth 96h: -4%; Cycloheximide cs: 10; NS1 function inh: -7%; Shiga inhibitor: 10

How did COc1ccc(-n2ncc3c(NCCN4CCOCC4)ncnc32)cc1 do in these assays?
SARS PLpro yeast: -8%; Pf growth 96h: 103%; Cycloheximide cs: 34*; NS1 function inh: -1%; Shiga inhibitor: 47*

How did C=CCn1c(=S)[nH]c2scc(-c3ccc(C)o3)c2c1=O do in these assays?
SARS PLpro yeast: -1%; Pf growth 48h: 27%; Pf growth 96h: 15%; Cycloheximide cs: 9; Shiga inhibitor: -4

How did CN(C)S(=O)(=O)c1ccc(N2CCCC2)c(C(=O)NC2CCC(O)CC2)c1 (stereo not drawn) do in these assays?
SARS PLpro yeast: -1%; Pf growth 48h: -14%; Pf growth 96h: -6%

How did CSCC[C@H](NC(=O)C(C)Oc1ccc(Cl)cc1)c1nc2ccccc2[nH]1 (stereo partly drawn) do in these assays?
SARS PLpro yeast: -22%; Pf growth 48h: inconclusive; Pf growth 96h: 6.6µM*; Cycloheximide cs: -3; NS1 function inh: -1%; Shiga inhibitor: 20

How did COCCNC(=O)C(=O)c1cc(C)n(-c2ccc([N+](=O)[O-])cc2)c1C do in these assays?
SARS PLpro yeast: 3%; Pf growth 48h: inconclusive; Pf growth 96h: -17%; Cycloheximide cs: -3; NS1 function inh: -2%; Shiga inhibitor: -17

How did COC(=O)c1ccc(NC(=S)NCC2CC2)cc1 do in these assays?
SARS PLpro yeast: -1%; Pf growth 48h: 45%; Pf growth 96h: 33%; Cycloheximide cs: 63*; NS1 function inh: -2%; Shiga inhibitor: 97*

Results for CC(=O)c1c(C)[nH]c(C(=O)Nc2cc(C)ccc2C)c1C ?
SARS PLpro yeast: -8%; Pf growth 96h: 2%; Cycloheximide cs: -3; NS1 function inh: 0%; Shiga inhibitor: -14

Results for COc1ccc(C(=O)Oc2ccc(C(C)=O)cc2)c(OC)c1 ?
SARS PLpro yeast: -1%; Pf growth 48h: 32%; Pf growth 96h: 2%; Cycloheximide cs: 30*; NS1 function inh: -31%; Shiga inhibitor: 56

Results for CSCC[C@H](NC(=O)c1nn(C)c(=O)c2ccccc12)c1nc2ccccc2[nH]1 ?
SARS PLpro yeast: 1%; Pf growth 48h: inconclusive; Pf growth 96h: inconclusive; Cycloheximide cs: 24; NS1 function inh: -8%; Shiga inhibitor: -10

Results for CCN(CC)CCNC(=O)c1ccc(NC(=O)c2ccc(F)cc2F)cc1 ?
SARS PLpro yeast: 0%; Pf growth 48h: 35%; Pf growth 96h: 27%; Cycloheximide cs: 11; Shiga inhibitor: -3

How did COC(=O)CCC(=O)OC1(C)C(=O)C2=CN(CCCOC(C)C)C(c3ccc(OC)cc3)=CC2=C(Br)C1=O (stereo not drawn) do in these assays?
SARS PLpro yeast: 2%; Pf growth 48h: inconclusive; Pf growth 96h: 12µM*; Cycloheximide cs: -3; NS1 function inh: 3%; Shiga inhibitor: -13

How did COc1cc(-c2oc3cc(O)cc(O)c3c(=O)c2O)ccc1O do in these assays?
Cycloheximide cs: 48*!; Shiga inhibitor: 49*

How did c1ccc2c(c1)ncc1cccn12 do in these assays?
SARS PLpro yeast: 1%; Pf growth 96h: 21%; Cycloheximide cs: 2; NS1 function inh: -21%; Shiga inhibitor: -21

What do the screens show for `O=C(Cc1csc(Nc2nc(=S)[nH]c3ccccc23)n1)N1CCN(c2cccc(C(F)(F)F)c2)CC1`?
SARS PLpro yeast: 0%; Pf growth 48h: -16%; Pf growth 96h: 2%; Cycloheximide cs: 2; NS1 function inh: -1%; Shiga inhibitor: 4

Results for CCC(C)NS(=O)(=O)c1ccc(OC)c(Cl)c1Cl (stereo not drawn) ?
SARS PLpro yeast: -10%; Pf growth 96h: inconclusive; Cycloheximide cs: -1; NS1 function inh: -15%; Shiga inhibitor: -13

What do the screens show for `COc1ccc(S(=O)(=O)Nc2ccc(Cc3ccncc3)cc2)cc1C`?
SARS PLpro yeast: 12%; Pf growth 48h: -25%; Pf growth 96h: -5%; Cycloheximide cs: -1; NS1 function inh: -17%; Shiga inhibitor: -14

How did Cc1ccc(C)n1-c1ccc(C(=O)Nc2ccccc2F)cc1 do in these assays?
SARS PLpro yeast: -2%; Pf growth 48h: -31%; Pf growth 96h: -65%; Cycloheximide cs: 57*; Shiga inhibitor: 102*

How did CN(c1ccccc1)S(=O)(=O)c1ccc(C(=O)Nc2nnc(C3CC3)o2)cc1 do in these assays?
SARS PLpro yeast: 7%; Pf growth 48h: 12µM*; Pf growth 96h: 5.2µM*; Cycloheximide cs: 0; Shiga inhibitor: -14

How did Cn1ccnc1C(=O)c1cccc(Br)c1 do in these assays?
SARS PLpro yeast: -1%; Pf growth 48h: 33%; Pf growth 96h: 13%; Cycloheximide cs: 17*; NS1 function inh: 9%; Shiga inhibitor: 40*

Compound activity deposited in PubChem by National Center for Advancing Translational Sciences (NCATS).
